# Test results taken from ChEMBL document CHEMBL3988442, “University of Dundee, Small-Polar-MMV Screening Library” (2021).
# About 1,000 (1.4%) of roughly 69,000 compounds showed an effect of 50% or more. Many of the other results were omitted from the sample, so strong results are more common in it than they were.
# Test system: Leishmania donovani
# Experiment: Leishmania intramacrophage assay
# Format: functional, organism-based
# Design: scale not given: in the data most compounds retested in dose-response had high values
structure (smiles),measurement,setting,value
CNC(=O)[C@H]1CC[C@@H]2[C@@H](CCN2CCOCc2ccccc2)O1.O=C(O)C(F)(F)F,Percent Effect,"30.3 µM, […]",45.25%
Cc1cc(NC2CCc3nc(C(C)C)nn3C2)n2ncnc2n1 (centres undefined),Percent Effect,"30.3 µM, […]",-19.33%
CC[C@@H](C)[C@H](NC(=O)Cn1ccc2c(Cl)cccc21)C(=O)O,Percent Effect,"30.3 µM, […]",7.093%
Cc1nnc(C(C)N(C)Cc2c(C)nn(-c3ccccc3C)c2C)o1 (centres undefined),Percent Effect,"30.3 µM, […]",60.72%
CCc1nnc(C(C)N(C)Cc2c(C)nn(-c3ccccc3)c2C)o1 (centres undefined),Percent Effect,"30.3 µM, […]",21.58%
Cc1nnc(C(C)N(C)Cc2c(C)nn(-c3ccccc3)c2C)o1 (centres undefined),Percent Effect,"30.3 µM, […]",15.94%
O=C(NCC1(O)CCC1)c1cccc(-n2cccn2)c1,Percent Effect,"30.3 µM, […]",0.6562%
O=C(CSC1=NS(=O)(=O)c2cc(F)ccc2N1)c1ccc(Cl)cc1,Percent Effect,"30 µM, 30.03 µM",37.27%
O=S1(=O)N=C(SCc2ccc(Cl)cc2)Nc2ccc(F)cc21,Percent Effect,"30 µM, 30.03 µM",63.48%
O=C(CSC1=NS(=O)(=O)c2cc(F)ccc2N1)Nc1ccc(Cl)cc1,Percent Effect,"30.3 µM, […]",3.738%
CC(C)(C)c1cn(CC2CCCN(c3cnc4ccccc4n3)C2)nn1 (centres undefined),Percent Effect,"30.3 µM, […]",23.01%
NC(=O)CN1CCC2(CC1)CC(=O)c1ccc3ccccc3c1O2,Percent Effect,"30.3 µM, […]",11.62%
CCOC(=O)CN1CCC2(CC1)CC(=O)c1ccc3ccccc3c1O2,Percent Effect,"30.3 µM, […]",52.56%
CN(C)C(=O)CN1CCC2(CC1)CC(=O)c1ccc3ccccc3c1O2,Percent Effect,"30.3 µM, […]",36.93%
Cc1nc(NC(=O)C2(C)CN(C)CCO2)sc1C.Cl (centres undefined),Percent Effect,"30.3 µM, […]",1.58%
Cc1nc(Nc2nnc(C)s2)cc(C2CCCN2)n1.Cl (centres undefined),Percent Effect,"30.3 µM, […]",-1.301%
Cc1nc(Nc2nccs2)cc(C2CCCN2)n1.Cl (centres undefined),Percent Effect,"30.3 µM, […]",34.17%
Cc1nc(Nc2ncc(C)s2)cc(C2CCCN2)n1.Cl (centres undefined),Percent Effect,"30.3 µM, […]",56.27%
COc1cc(/C=C/c2ncc(C(=O)O)s2)cc(Cl)c1O,Percent Effect,"30 µM, 30.03 µM",50.87%
COc1cc(/C=C/c2ncc(C(=O)O)s2)cc(Cl)c1OC,Percent Effect,30 µM,-16.83%
CCOc1c(Cl)cc(/C=C/c2ncc(C(=O)O)s2)cc1OC,Percent Effect,30 µM,26.63%
O=C1CNc2ncnc(Nc3cccc(Cn4cccn4)c3)c2N1,Percent Effect,"30.3 µM, […]",32.36%
O=C(Nc1ccccc1OCCc1ccccn1)N1CCOCC(O)C1 (centres undefined),Percent Effect,"30.3 µM, […]",34.91%
O=C(Nc1ccccc1OCCc1ccccn1)N1CC[C@@H](O)C1,Percent Effect,"30.3 µM, […]",-41.47%
O=C(Nc1ccccc1OCCc1ccccn1)N1CCOCC1,Percent Effect,"30.3 µM, […]",51.44%
CC(C)CN1C(=O)C2(CCN(CC3CCOCC3)C2)c2ccccc21.O=C(O)C(F)(F)F (centres undefined),Percent Effect,"30.3 µM, […]",64.12%
O=C(O)C(F)(F)F.c1cnc(N2CCC3(CC2)CN(CC2CC2)c2ccccc23)nc1,Percent Effect,"30 µM, 30.03 µM",24.73%
CC(C)CN1C(=O)C2(CCN(Cc3cccs3)C2)c2ccccc21.O=C(O)C(F)(F)F (centres undefined),Percent Effect,"30.3 µM, […]",1.991%
O=C(O)C(F)(F)F.O=C1CC2(CCN(CC3CCOC3)CC2)c2ccccc2N1CC1CC1 (centres undefined),Percent Effect,"30.3 µM, […]",8.748%
CC(C)CN1C(=O)C2(CCN(Cc3ccoc3)C2)c2ccccc21.O=C(O)C(F)(F)F (centres undefined),Percent Effect,"30.3 µM, […]",-1.91%
O=C(O)C(F)(F)F.O=C(O)C(F)(F)F.OCCN1CC2(CCN(CC3CC3)CC2)c2ccccc21,Percent Effect,"30.3 µM, […]",75.39%
OC1(CN2CCCC2)COCCN(c2nccs2)C1 (centres undefined),Percent Effect,"30.3 µM, […]",-9.416%
COCC1CN(S(=O)(=O)N(C)C)Cc2cnn(CC3CCCC3)c21.O=C(O)C(F)(F)F (centres undefined),Percent Effect,"30.3 µM, […]",-10.54%
Cc1ccc(F)c(NC(=O)CCC(=O)N(C)Cc2cc(C3CC3)[nH]n2)c1,Percent Effect,"30.3 µM, […]",5.303%
COc1ccccc1CC(=O)NC(CC(=O)O)c1ccc(C)cc1 (centres undefined),Percent Effect,"30.3 µM, […]",-0.7929%
COc1ccccc1Oc1ncccc1CNC(=O)CN1CCCC1=O,Percent Effect,"30.3 µM, […]",15.35%
Cc1cc(NC(=O)NCc2cccnc2OC(C)C)no1,Percent Effect,"30.3 µM, […]",23.81%
O=C(O)C(F)(F)F.O=C(O)C(F)(F)F.c1ccc(CN2CCc3nnc(CN4CCCCC4)n3CC2)nc1,Percent Effect,"30 µM, 30.03 µM",-31.83%
Cc1cc(C)nc(N2CCC(OCCN3CCCCC3)C2)n1 (centres undefined),Percent Effect,"30.3 µM, […]",-14.11%
CNc1cc(C)nc(N2C[C@H](C3CC3)[C@@H](N)C2)n1,Percent Effect,"30.3 µM, […]",66.39%
CNc1cc(C)nc(N2C[C@@H](C(=O)O)[C@H](C3CC3)C2)n1,Percent Effect,"30.3 µM, […]",1.34%
CCc1cc(N2C[C@H](C3CC3)[C@@H](N)C2)nc(N2CCCC2)n1,Percent Effect,"30.3 µM, […]",72.46%
CCc1cc(N2C[C@H](C3CC3)[C@@H](N)C2)nc(N2CCOCC2)n1,Percent Effect,"30.3 µM, […]",29.17%
CC(C)Oc1cc(N2C[C@H](C3CC3)[C@@H](N)C2)nc(N)n1,Percent Effect,"30.3 µM, […]",15.53%
Cc1cc(N2C[C@H](C3CC3)[C@@H](N)C2)nc(N2CCCCC2)n1,Percent Effect,"30.3 µM, […]",55.81%
N[C@H]1CN(Cc2cnc(N3CCCC3)nc2)C[C@@H]1C1CC1,Percent Effect,"30.3 µM, […]",17.06%
CNc1cc(C)nc(N2C[C@H](NC(=O)C3CCOCC3)[C@@H](C3CC3)C2)n1,Percent Effect,"30.3 µM, […]",-19.84%
Nc1cc2c(nn1)CCN(C(=O)c1ccc(-c3ccco3)[nH]c1=O)C2,Percent Effect,"30.3 µM, […]",9.211%
O=c1cc(C2CCNCC2)nc(CCCc2ccccc2)[nH]1,Percent Effect,"30.3 µM, […]",27.29%
